# Measurements: PubChem BioAssay (Tox21)
# Inconclusive results are not listed. A call without a number means that no potency is given here. Activity calls are given as the source filed them. Unless noted, the call rests on the fitted dose curve; in most records, active means well fitted curve in the direction sought with a large enough effect in the repeat runs; inconclusive means weak or mixed curves; inactive means no such curve, though single readings can be large; an effect the other way counts as inactive or inconclusive.
# Key:
# [1] = biological target: Estrogen receptor beta (Homo sapiens) (UniProt Q92731); experiment: qHTS assay to identify small molecule agonists of the estrogen receptor beta (ER-beta) signaling pathway (AID 1259377; active means well fitted activation curve with a large enough effect in the signal ratio in the repeat runs, not every such curve was filed as active; the % refers to the signal ratio)
# Summary of the method: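 Agonist mode cell assay in GripTite HEK293T cells expressing an ER-beta fusion that drives beta-lactamase from an Upstream Activator Sequence; 16 hr compound exposure at 37C, then 2 h LiveBLAzer B/G FRET substrate at room temperature, fluorescence read-out.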
# [2] = biological target: Estrogen receptor beta (Homo sapiens) (UniProt Q92731); experiment: qHTS assay to identify small molecule antagonists of the estrogen receptor beta (ER-beta) signaling pathway (AID 1259378; active means well fitted inhibition curve with a large enough effect in the signal ratio in the repeat runs, not every such curve was filed as active; the % refers to the signal ratio)
# Summary of the method: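 ER-beta-UAS-bla HEK293T (GripTite) cells in 2% charcoal-stripped FBS medium were preincubated 6 hr at 37C, dosed with compound, then stimulated with 1 nM E2 (final) for 16 hr; beta-lactamase reporter read by B/G FRET fluorescence after 2 hr substrate loading.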
# [3] = qHTS assay to identify small molecule agonists of the androgen receptor (AR) signaling pathway in the presence of an antagonist - cell viability counter screen (AID 1259379); further: nearly all actives have a fitted effect of over 25% in size; further: potency means the concentration at half of the fitted maximal effect
# Summary of the method: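 MDA-kb2 human breast carcinoma cells (stable MMTV-luciferase, AR/GR responsive) were seeded 3,000 cells/well, pre-incubated 5 hr at 37C without CO2, then given 3.0uM nilutamide and compounds at 15 concentrations for 16 hr. Viability was read by CellTiter-Fluor fluorescence.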
# [4] = qHTS assay to identify small molecule agonists of the estrogen receptor beta (ER-beta) signaling pathway - cell viability counter screen (AID 1259380); further: nearly all actives have a fitted effect of over 30% in size
# Summary of the method: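 ER-beta-UAS-bla HEK293T cells in medium with 2% charcoal-stripped FBS were preincubated 6 hr at 37C, dosed with compound in DMSO for 16 hr, then after the bla read, CellTiter-Glo was added for 30 min at room temperature; luminescence recorded.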
# [5] = qHTS assay to identify small molecule antagonists of the estrogen receptor beta (ER-beta) signaling pathway - cell viability counter screen (AID 1259382); further: series mostly up to about 92 µM; nearly all actives have a fitted effect of over 55% in size
# Summary of the method: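 ER-beta-UAS-bla HEK293T cells (2,000/well, 2% charcoal-stripped FBS) were pre-incubated 6 hr at 37C, then given compound plus 1nM final 17-beta-estradiol for 16 hr. Viability was read in the same wells by CellTiter-Glo luminescence after 30 min at room temperature.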
# [6] = qHTS assay to identify small molecule agonists or antagonists of the thyroid stimulating hormone receptor (TSHR) signaling pathway - wild type cell line counter screen (AID 1259384; calls by dose curve)
# Summary of the method: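 Wild-type HEK293 cells were plated 18 h at 37 C/5% CO2, pin-dosed with compound plus Ro20-1724 medium, held 30 min at room temperature, then given cAMP-d2 and anti-cAMP-cryptate; fluorescence was read after 1 h. Fifteen concentrations, triplicate.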
# [7] = biological target: Thyrotropin receptor (Homo sapiens) (UniProt P16473); experiment: qHTS assay to identify small molecule antagonists of the thyroid stimulating hormone receptor (TSHR) signaling pathway (AID 1259385; calls by dose curve; further: nearly all actives have a fitted effect of over 20% in size; further: potency means the concentration at half of the fitted maximal effect)
# Summary of the method: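 TSHR-HEK293 cells were plated and held 18 h at 37C/5% CO2, then given compound plus Ro20-1724 and stimulated with TSH at 1.5 ng/mL final. After 30 min at room temperature, cAMP was detected with cAMP-d2/anti-cAMP-cryptate (1 h) by fluorescence.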
# [8] = qHTS assay to identify small molecule agonists of the estrogen receptor alpha (ER-alpha) signaling pathway in the presence of an antagonist - cell viability counter screen (AID 1259386);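 further: series mostly up to about 92 µM; cells exposed to compounds for 22 h at 37 °C before the viability read; nearly all actives have a fitted effect of over 30% in size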
# Summary of the method: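 VM7Luc4E2 cells (endogenous full-length ER-alpha, 4×ERE-luciferase) were held 5 days in phenol red-free medium with 10% charcoal-stripped FBS, plated, then given 10.0nM ICI-182,780 and compounds at 15 concentrations for 22hr at 37C; viability read by CellTiter-Fluor fluorescence.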
# [9] = biological target: Progesterone receptor (Homo sapiens) (UniProt P06401); experiment: qHTS assay to identify small molecule agonists of the progesterone receptor (PR) signaling pathway (AID 1346784; calls by dose curve; further: nearly all actives have a fitted effect of over 30% in size)
# Summary of the method: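 Cells (PR-UAS-bla HEK 293T, GripTite) were plated in assay medium containing 2% charcoal-stripped FBS and incubated 6 hr. Test compounds in DMSO were added for 16 hr at 37C. FRET substrate was then loaded for 2 hr at room temperature before fluorescence reading.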
# [10] = biological target: Progesterone receptor (Homo sapiens) (UniProt P06401); experiment: qHTS assay to identify small molecule antagonists of the progesterone receptor (PR) signaling pathway (AID 1346795; active means well fitted inhibition curve with a large enough effect in the signal ratio in the repeat runs, not every such curve was filed as active; the % refers to the signal ratio)
# Summary of the method: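 Antagonist mode: compounds tested against 1 nM (final) promegestone stimulation in HEK293T cells expressing PR-UAS-bla reporter, 16 hr at 37C, 5% CO2; beta-lactamase activity detected via B/G FRET substrate after 2 hr at room temperature.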
# [11] = qHTS assay to identify small molecule antagonists of the progesterone receptor (PR) signaling pathway - cell viability counter screen (AID 1346798); further: series mostly up to about 92 µM; nearly all actives have a fitted effect of over 50% in size
# Summary of the method: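 Counter screen for cytotoxicity: viability of PR-UAS-bla HEK293T cells was measured with CellTiter-Glo luminescence following 16 hr compound exposure in the presence of R5020.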
# [12] = qHTS assay to identify small molecule agonists of the progesterone receptor (PR) signaling pathway - cell viability counter screen (AID 1346799; calls by dose curve; further: nearly all actives have a fitted effect of over 45% in size)
# Summary of the method: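 Cells (PR-UAS-bla HEK293T) are plated at 3,000/well in 2% charcoal-stripped FBS medium, rested 6 hr, dosed and incubated 16 hr at 37C. CellTiter-Glo is then added and luminescence measured after 30 min at room temperature.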
# [13] = qHTS assay to identify small molecule antagonists of the TGF-beta/Smad signaling pathway - cell viability counter screen (AID 1346824); further: nearly all actives have a fitted effect of over 50% in size
# Summary of the method: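 SBE-bla HEK 293T cells were plated overnight at 37 C, then given compounds in DMSO plus TGF-beta1 (added as 0.25 ng/mL solution) for 5 hr. After the bla read, CellTiter-Glo was added to the same wells and luminescence read after 30 min at room temperature.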
# [14] = qHTS assay to identify small molecule agonists of the TGF-beta/Smad signaling pathway - cell viability counter screen (AID 1346829); further: top concentration of the series differs between compounds; nearly all actives have a fitted effect of over 45% in size
# Summary of the method: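 Compound-treated SBE-bla HEK 293T cells (5 hr, 37 C) were assessed for viability with CellTiter-Glo in parallel with the reporter read.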
# [15] = qHTS assay to identify small molecule agonists of the TGF-beta/Smad signaling pathway (AID 1346859; active means well fitted activation curve with a large enough effect in the signal ratio in the repeat runs, not every such curve was filed as active; the % refers to the signal ratio; further: series mostly up to about 77 µM)
# Summary of the method: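 Reporter line: HEK 293T with stably integrated SBE-controlled beta-lactamase. Compound exposure lasts 5 hr at 37 C and 5% CO2; substrate loading follows for 2 hr at room temperature, with emission read at 460 and 530 nm.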
# [16] = biological target: Thyrotropin-releasing hormone receptor (Homo sapiens) (UniProt P34981); experiment: qHTS assay to identify small molecule antagonists of the thyrotropin-releasing hormone receptor (TRHR) signaling pathway (AID 1346877; active means well fitted inhibition curve with a large enough effect in the repeat runs, not every such curve was filed as active; further: series mostly up to about 51 µM)
# Summary of the method: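 TRHR-expressing HEK293 cells were seeded, cultured 18 h at 37 °C, then loaded with calcium dye for 2 h. Compounds were pre-incubated 5 min at room temperature before 1 nM TRH (final) was added, and kinetic fluorescence was recorded for 3 min.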
# [17] = qHTS assay to identify small molecule antagonists of the sonic hedgehog signaling (Shh) pathway (AID 1259369; calls by dose curve; further: nearly all actives have a fitted effect of over 45% in size; further: potency means the concentration at half of the fitted maximal effect)
# Summary of the method: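 NIH/3T3-derived 3T3Gli1-Luc cells with stably integrated Gli1-Luc reporter were preincubated 4hr at 37 C, then given compounds in DMSO plus Shh conditioned medium and incubated 24hr. Firefly luciferase luminescence read after 30min reagent at room temperature.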
# [18] = biological target: Androgen receptor (Homo sapiens) (UniProt P10275); experiment: qHTS assay to identify small molecule agonists of the androgen receptor (AR) signaling pathway in the presence of an antagonist (AID 1259381; calls by dose curve; further: nearly all actives have a fitted effect of over 15% in size)
# Summary of the method: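 MDA-kb2 human breast carcinoma cells carrying an MMTV-luciferase reporter (AR- and GR-responsive) were treated with compounds at 15 concentrations plus 3.0uM final nilutamide for 16hr at 37C without CO2; luminescence was read after ONE-Glo addition.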
# [19] = biological target: Estrogen receptor (Homo sapiens) (UniProt P03372); experiment: qHTS assay to identify small molecule agonists of the estrogen receptor alpha (ER-alpha) signaling pathway in the presence of an antagonist (AID 1259383; calls by dose curve; further: top concentration of the series differs between compounds; nearly all actives have a fitted effect of over 15% in size)
# Summary of the method: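 VM7Luc4E2 cells (endogenous full-length ER-alpha, 4×ERE-luciferase) were precultured 5 days in phenol red-free medium with 10% charcoal-stripped FBS, given 10.0nM ICI-182,780 (final), then treated with compounds at 15 concentrations for 22hr at 37C; luminescence read with ONE-Glo.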
# [20] = biological target: Thyrotropin-releasing hormone receptor (Homo sapiens) (UniProt P34981); experiment: qHTS assay to identify small molecule agonists of the thyrotropin-releasing hormone receptor (TRHR) signaling pathway (AID 1346891; calls by dose curve; further: series mostly up to about 58 µM)
# Summary of the method: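 Cells: TRHR-Hek293, seeded and incubated 18 h. Dye loading: 2 h at 37 °C. Compound added from DMSO stock by pin tool. Read-out: kinetic calcium fluorescence over 3 min.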
# Progesterone receptor (Homo sapiens), sequence (P06401 whole entry, looked up): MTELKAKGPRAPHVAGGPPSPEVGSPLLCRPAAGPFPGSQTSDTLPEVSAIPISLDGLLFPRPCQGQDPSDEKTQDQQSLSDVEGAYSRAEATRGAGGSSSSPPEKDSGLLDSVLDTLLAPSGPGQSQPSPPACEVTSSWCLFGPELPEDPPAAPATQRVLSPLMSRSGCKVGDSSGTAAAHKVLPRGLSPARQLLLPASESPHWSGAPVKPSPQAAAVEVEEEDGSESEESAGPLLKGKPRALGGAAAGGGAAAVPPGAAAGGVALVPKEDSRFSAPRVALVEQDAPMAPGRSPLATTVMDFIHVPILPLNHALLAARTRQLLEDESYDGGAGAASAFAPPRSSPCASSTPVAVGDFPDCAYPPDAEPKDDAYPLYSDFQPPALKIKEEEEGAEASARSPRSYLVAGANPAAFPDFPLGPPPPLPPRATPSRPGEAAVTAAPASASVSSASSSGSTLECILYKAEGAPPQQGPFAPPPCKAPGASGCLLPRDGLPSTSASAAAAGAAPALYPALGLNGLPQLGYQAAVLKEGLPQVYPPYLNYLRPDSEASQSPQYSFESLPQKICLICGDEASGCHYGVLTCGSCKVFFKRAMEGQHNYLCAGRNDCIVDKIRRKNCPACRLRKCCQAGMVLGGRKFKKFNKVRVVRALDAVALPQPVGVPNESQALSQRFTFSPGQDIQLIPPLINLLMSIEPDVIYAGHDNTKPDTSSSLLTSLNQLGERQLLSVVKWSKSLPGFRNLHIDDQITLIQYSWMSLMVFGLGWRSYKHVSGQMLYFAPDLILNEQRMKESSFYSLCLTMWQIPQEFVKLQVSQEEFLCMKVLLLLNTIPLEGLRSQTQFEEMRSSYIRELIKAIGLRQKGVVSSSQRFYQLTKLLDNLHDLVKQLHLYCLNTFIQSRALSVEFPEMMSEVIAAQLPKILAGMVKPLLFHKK
# Thyrotropin-releasing hormone receptor (Homo sapiens), sequence (P34981 whole entry, looked up): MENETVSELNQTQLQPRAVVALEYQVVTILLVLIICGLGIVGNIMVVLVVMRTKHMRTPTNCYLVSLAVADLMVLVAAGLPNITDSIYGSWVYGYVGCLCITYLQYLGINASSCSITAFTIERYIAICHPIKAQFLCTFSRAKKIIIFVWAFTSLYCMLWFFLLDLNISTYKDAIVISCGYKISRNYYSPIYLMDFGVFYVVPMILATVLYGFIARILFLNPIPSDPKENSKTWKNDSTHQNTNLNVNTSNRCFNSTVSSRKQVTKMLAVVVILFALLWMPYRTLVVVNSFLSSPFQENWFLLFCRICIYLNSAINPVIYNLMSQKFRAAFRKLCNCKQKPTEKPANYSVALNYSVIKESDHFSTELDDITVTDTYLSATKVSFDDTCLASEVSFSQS
# Estrogen receptor beta (Homo sapiens), sequence (Q92731 whole entry, looked up, the tested form may be a part): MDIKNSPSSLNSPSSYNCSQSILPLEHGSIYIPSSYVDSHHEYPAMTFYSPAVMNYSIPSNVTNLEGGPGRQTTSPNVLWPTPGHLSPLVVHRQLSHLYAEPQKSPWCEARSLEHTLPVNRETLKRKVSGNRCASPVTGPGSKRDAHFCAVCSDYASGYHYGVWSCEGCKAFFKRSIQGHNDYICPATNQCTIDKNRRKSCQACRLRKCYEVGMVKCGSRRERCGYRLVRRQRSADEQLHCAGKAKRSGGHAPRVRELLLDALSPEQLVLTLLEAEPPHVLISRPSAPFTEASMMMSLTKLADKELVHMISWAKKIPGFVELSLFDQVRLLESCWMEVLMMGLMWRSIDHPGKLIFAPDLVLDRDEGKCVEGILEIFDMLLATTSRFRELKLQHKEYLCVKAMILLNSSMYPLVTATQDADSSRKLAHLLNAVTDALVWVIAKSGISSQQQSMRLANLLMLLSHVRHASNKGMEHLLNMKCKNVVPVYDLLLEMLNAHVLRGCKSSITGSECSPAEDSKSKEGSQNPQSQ
# Thyrotropin receptor (Homo sapiens), sequence (P16473 whole entry, looked up): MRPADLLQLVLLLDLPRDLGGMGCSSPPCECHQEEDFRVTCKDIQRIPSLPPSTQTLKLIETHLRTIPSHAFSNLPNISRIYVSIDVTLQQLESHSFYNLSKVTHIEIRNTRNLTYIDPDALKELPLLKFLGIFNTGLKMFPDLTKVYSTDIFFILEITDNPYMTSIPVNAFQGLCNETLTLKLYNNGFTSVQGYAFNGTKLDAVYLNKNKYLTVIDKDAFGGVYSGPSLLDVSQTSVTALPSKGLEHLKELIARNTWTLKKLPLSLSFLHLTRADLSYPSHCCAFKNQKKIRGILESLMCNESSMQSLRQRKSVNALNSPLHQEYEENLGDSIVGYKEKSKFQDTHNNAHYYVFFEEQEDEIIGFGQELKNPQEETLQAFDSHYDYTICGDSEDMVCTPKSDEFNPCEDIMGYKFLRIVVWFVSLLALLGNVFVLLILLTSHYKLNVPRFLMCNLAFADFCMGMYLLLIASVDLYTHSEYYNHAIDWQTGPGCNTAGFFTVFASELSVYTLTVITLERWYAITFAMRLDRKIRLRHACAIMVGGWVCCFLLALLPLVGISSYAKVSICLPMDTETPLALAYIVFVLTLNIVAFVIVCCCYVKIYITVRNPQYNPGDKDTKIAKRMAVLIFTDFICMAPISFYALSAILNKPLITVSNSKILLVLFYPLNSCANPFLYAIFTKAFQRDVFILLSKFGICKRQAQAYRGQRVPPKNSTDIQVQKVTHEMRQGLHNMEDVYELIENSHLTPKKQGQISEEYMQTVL
# Androgen receptor (Homo sapiens), sequence (P10275 whole entry, looked up): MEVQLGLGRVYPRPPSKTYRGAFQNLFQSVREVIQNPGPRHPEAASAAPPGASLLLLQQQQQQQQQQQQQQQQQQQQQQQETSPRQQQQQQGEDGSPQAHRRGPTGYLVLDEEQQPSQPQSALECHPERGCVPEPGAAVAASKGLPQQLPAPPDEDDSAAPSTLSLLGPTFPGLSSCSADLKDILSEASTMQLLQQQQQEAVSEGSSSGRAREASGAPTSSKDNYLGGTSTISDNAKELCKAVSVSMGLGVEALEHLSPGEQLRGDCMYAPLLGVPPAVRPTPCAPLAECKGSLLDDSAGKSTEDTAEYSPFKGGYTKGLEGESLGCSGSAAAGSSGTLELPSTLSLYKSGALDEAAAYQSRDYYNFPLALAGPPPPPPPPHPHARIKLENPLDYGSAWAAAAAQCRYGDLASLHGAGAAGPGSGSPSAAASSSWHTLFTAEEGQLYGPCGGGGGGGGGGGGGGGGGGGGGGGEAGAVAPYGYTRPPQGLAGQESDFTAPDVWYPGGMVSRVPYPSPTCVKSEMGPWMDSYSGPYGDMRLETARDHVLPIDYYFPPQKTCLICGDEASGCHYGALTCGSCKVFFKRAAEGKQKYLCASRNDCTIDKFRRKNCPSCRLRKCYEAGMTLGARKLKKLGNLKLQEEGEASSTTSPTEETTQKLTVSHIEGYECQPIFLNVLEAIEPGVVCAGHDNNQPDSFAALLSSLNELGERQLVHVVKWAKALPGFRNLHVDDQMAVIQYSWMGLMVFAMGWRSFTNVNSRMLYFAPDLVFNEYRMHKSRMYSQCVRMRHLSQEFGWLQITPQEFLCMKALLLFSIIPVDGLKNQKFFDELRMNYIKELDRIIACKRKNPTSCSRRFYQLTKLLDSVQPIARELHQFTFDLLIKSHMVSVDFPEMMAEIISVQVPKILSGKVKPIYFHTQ
# Estrogen receptor (Homo sapiens), sequence (P03372 whole entry, looked up): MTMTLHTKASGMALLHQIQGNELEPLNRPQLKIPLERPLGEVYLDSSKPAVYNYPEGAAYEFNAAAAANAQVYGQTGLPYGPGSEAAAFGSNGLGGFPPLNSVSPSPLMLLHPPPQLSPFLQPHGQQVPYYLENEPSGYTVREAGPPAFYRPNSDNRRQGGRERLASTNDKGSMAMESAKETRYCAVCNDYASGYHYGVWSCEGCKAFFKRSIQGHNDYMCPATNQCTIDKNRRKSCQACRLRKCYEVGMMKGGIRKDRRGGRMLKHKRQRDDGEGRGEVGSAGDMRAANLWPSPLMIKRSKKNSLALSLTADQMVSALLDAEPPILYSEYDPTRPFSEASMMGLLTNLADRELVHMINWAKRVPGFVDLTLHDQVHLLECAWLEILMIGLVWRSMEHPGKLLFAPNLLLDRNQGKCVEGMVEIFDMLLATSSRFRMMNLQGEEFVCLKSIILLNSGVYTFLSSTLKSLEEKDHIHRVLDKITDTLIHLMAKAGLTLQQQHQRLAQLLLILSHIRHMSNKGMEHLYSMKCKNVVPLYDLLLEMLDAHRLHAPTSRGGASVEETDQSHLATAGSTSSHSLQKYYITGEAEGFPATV
Compound,Potency [1],Potency [2],Potency [3],Potency [4],Potency [5],Potency [6],Potency [7],Potency [8],Potency [9],Potency [10],Potency [11],Potency [12],Potency [13],Potency [14],outcome [15],Potency [16],Potency [17],Potency [18],Potency [19],Potency [20]
O=C(Nc1ccc(F)cc1F)c1cccnc1Oc1cccc(C(F)(F)F)c1,inactive,inactive,inactive,inactive,inactive,inactive,inactive,inactive,inactive,inactive,inactive,inactive,inactive,inactive,inactive,inactive,,,,
CC(=O)[O-].CC(=O)[O-].O.O.O.[Pb+2],,,,inactive,inactive,,,inactive,inactive,inactive,inactive,inactive,inactive,inactive,inactive,,inactive,,,
CNN,,,,inactive,inactive,,,,inactive,inactive,inactive,inactive,inactive,inactive,inactive,,inactive,,,
CC1=C2C[C@H]3[C@@H](CC=C4C[C@@H](O)CC[C@@]43C)[C@@H]2CC[C@]12O[C@@H]1C[C@H](C)CN[C@H]1[C@H]2C,,,26.6 µM (active),,inactive,inactive,inactive,,,,,,inactive,,,inactive,266 nM (active),inactive,inactive,inactive
c1ccc2c(c1)cc1ccc3cccc4ccc2c1c34,,,,inactive,,inactive,,,,,,inactive,inactive,inactive,,,inactive,,,inactive
O=S(=O)(NS(=O)(=O)C(F)(F)F)C(F)(F)F,,,19.3 µM (active),,inactive,,,,,,inactive,inactive,inactive,inactive,inactive,,2430 nM (active),,,
CNC(C)(C)Cc1ccccc1,,,,,inactive,inactive,,,inactive,inactive,inactive,inactive,inactive,inactive,inactive,,inactive,,,
COP(=S)(OC)Oc1nc(Cl)c(Cl)cc1Cl,,,inactive,,,inactive,inactive,,,,,,inactive,inactive,inactive,inactive,inactive,,,
[Cl-].[Cl-].[Cl-].[Yb+3],,,inactive,,inactive,,,inactive,,inactive,inactive,,inactive,inactive,,,inactive,,,
CCOP(=S)(OCC)Oc1cc(C)nc(N(CC)CC)n1,inactive,inactive,inactive,inactive,inactive,inactive,30.6 µM (active),,inactive,,,inactive,inactive,inactive,,,,inactive,inactive,inactive
